According to the supplement of paper PMC10338343:
± gives the standard deviation.

tested on: MILI (PIWIL2) piRISC loaded with L1MC piRNA (26 nt); experiment: pre-steady-state target cleavage rate (min^-1); guide: L1MC piRNA 5'p-UAACUAAAUACUAUGCAAGCUGUAGG; MIWI and MILI are mouse PIWI proteins and EfPiwi is from a freshwater sponge; tags in brackets are library labels; higher = faster piRNA-guided slicing of the target; conditions: auxiliary factor: none (no GTSF1)
Method in brief: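 Active affinity-purified piRISC carrying one synthetic guide (1 nM) was mixed with a transcribed, DNA-blocked target RNA library […] in HEPES–potassium acetate buffer at 33 °C for 0–8 or 0–960 min, with or without 500 nM GTSF1 partner protein. Uncleaved targets were then sequenced and normalised to depth and to weakly complementary targets. Three trials were pooled, and k3 was capped at 0.0001 min^-1. A burst-and-steady-state fit was applied to obtain the pre-steady-state cleavage rate.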
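Note: 1 nM active piRISC with 0.1 nM target library at 33 °C single turnover.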

| Sequence | pre-steady-state target cleavage rate |
| --- | --- |
| UCCUGGAUGUCGAAGCAUAGAAUUUACUUA | < 0.0001 |
| UCCUGGAUGUCGAUCCUUAGUAUUUAGUUA | < 0.0001 |
| UCCUGGAUGUCGUUGCAUAGGUAUUUAGUUA | 0.00509 ± 0.0029 |
| UCCUGGAUGUCGUACGAUAGUAUUUAGUUA | < 0.0001 |
| UCCUGGAUGUCGUUGCAUAGUUUAUAGUUA | 0.0036 ± 0.0028 |
| UCCUGGAUGUCGUUCCAUAGUAUUUAGAUA | < 0.0001 |
